According to ChEMBL document CHEMBL3988442, “University of Dundee, Small-Polar-MMV Screening Library” (2021):

Experiments:
[1] = biological target: T1, Aspartate--tRNA(Asp/Asn) ligase (Mycobacterium tuberculosis (strain ATCC 25618 / H37Rv)) (UniProt P9WFW3); assay: Assay for Asp RNA synthetase-1 from Mycobacterium tuberculosis; format: functional; set-up: scale not given: direction of the effect not stated beside the values; conditions: 30 µM; note: in the data most compounds retested in dose-response had high values
T1 sequence (whole entry): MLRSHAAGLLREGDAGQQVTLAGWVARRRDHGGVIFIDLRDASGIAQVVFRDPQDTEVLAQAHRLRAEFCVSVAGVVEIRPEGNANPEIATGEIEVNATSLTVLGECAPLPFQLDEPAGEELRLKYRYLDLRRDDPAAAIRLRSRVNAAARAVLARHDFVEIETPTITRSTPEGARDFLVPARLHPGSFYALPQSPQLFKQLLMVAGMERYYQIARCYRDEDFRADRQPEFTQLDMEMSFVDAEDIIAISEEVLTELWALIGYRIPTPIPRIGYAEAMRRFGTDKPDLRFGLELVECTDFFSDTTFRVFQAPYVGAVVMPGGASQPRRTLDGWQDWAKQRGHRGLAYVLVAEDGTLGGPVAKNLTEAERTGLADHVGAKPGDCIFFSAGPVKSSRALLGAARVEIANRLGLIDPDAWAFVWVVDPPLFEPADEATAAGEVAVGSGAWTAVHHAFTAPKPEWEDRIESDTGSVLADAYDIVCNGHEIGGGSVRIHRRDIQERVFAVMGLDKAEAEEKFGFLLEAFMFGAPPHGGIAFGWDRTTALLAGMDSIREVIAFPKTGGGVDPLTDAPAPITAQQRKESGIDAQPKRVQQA

[2] = biological target: Shiga toxin 2 (Escherichia coli O157:H7) (UniProt P09385+P09386); assay: E. coli 0.157:H7 Shiga Toxin SOP - stx2 screening assay; format: functional; set-up: scale not given: direction of the effect not stated beside the values; conditions: 30 µM

O=C(NC1CCC1)[C@@H]1CCO[C@@H]2CCN(CCc3ccccc3)C[C@H]21
Percent Effect [1]: -2.94%
Percent Effect [2]: -26.8%

CN1CC(=O)N(c2cnn(C)c2)CC12CCN(C(=O)c1ccsc1)C2 (centres undefined)
Percent Effect [1]: 0.595%
Percent Effect [2]: -1.99%

Cc1nnc(Nc2cccc(C3CCN(CCO)CC3)n2)s1
Percent Effect [1]: -2.1%
Percent Effect [2]: 2.64%

CN(C)C(=O)N1CCN(Cc2ccccc2)[C@@H]2CS(=O)(=O)C[C@@H]21
Percent Effect [1]: 0.569%
Percent Effect [2]: -3.78%

O=S1(=O)CCCN1Cc1coc(-c2cccs2)n1
Percent Effect [1]: -3.68%
Percent Effect [2]: 0.853%

Cc1nc(C)n(CC2CCCN(CC(=O)Nc3nncs3)C2)n1 (centres undefined)
Percent Effect [1]: -4.19%
Percent Effect [2]: 25.6%

COCCN1C[C@@H]2CN(C(=O)[C@H]3CCCO3)C[C@@H]2C1=O
Percent Effect [1]: -1.41%
Percent Effect [2]: -16.3%

CCN(Cc1ccc2c(c1)OCCO2)C(=O)NC(C)Cn1ccnc1 (centres undefined)
Percent Effect [1]: 5.58%
Percent Effect [2]: -4.95%

CC(C)c1cc(NCC(O)CO)n2nccc2n1 (centres undefined)
Percent Effect [1]: -1.68%
Percent Effect [2]: -0.898%

O=C(Cn1cccn1)NCC1(c2ccccc2)CC1
Percent Effect [1]: -2.68%
Percent Effect [2]: 16.1%

COCCn1nc(C(=O)N(C)Cc2cnn(C)c2)ccc1=O
Percent Effect [1]: -3.74%
Percent Effect [2]: 9.25%

O=C(c1cn(-c2cc(N3CCSCC3)ncn2)cn1)N1CCSCC1
Percent Effect [1]: -8.02%
Percent Effect [2]: 1.44%

O=C(NCCCn1ccnc1)N1CCCC1c1cccs1 (centres undefined)
Percent Effect [1]: -2.61%
Percent Effect [2]: -5.52%

O=C(Cc1cccc(F)c1)N1CCCCC1c1ccn2ccnc2n1 (centres undefined)
Percent Effect [1]: -2.63%
Percent Effect [2]: -7.82%

CN(C)CCN1C(=O)CCC12CCN(C(=O)c1cccnc1)CC2
Percent Effect [1]: -0.637%
Percent Effect [2]: -8.32%

Cc1cccc(OCCC(=O)N2CCCN(CC(N)=O)CC2)c1C
Percent Effect [1]: -0.457%
Percent Effect [2]: 1.67%

Cc1ccccc1C(=O)N1CCOC2(CNCCOC2)C1 (centres undefined)
Percent Effect [1]: -0.279%
Percent Effect [2]: -0.428%
